Consider 49 compounds from PubChem BioAssay (NCATS).

Test [1] can be described thus: Confirmatory qHTS to identify inhibitors of SARS-CoV-2 cell entry (AID 1645844). Further: nearly all actives have a fitted effect of over 45% in size. On activity, negative = inhibition: on the % scale 0 is the no-effect control and ±100 the full control effect. An outline of the steps: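 HEK293-ACE2 cells (Expi293F stably expressing human ACE2) were pretreated with compounds for 1 hr at 37C, then infected with MLV-based particles carrying Wuhan-Hu-1 spike (C-terminal 19-aa truncation). Luciferase luminescence read after 48 hr; normalized to spike PP (100%) and bald PP (0%).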

Test [2] is described as follows: Cytotoxicity counterscreen for inhibitors of SARS-CoV-2 cell entry (AID 1645845). Further: nearly all actives have a fitted effect of over 50% in size. On activity change, negative = cytotoxicity: on the % scale 0 is the no-effect control and ±100 the full control effect. The note with it: outcome: dose series up to 57.1 µM unless noted. Summed up: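 Expi293F/hACE2 cells seeded overnight; cpd pin-transferred in DMSO, 1 h preincubation, + media, 48 h 37 C 5% CO2; ATPLite 1step luminescence; normalized to cells and no cells.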
Test [3] in a line: VSVG counterscreen qHTS to identify inhibitors of SARS-CoV-2 cell entry (AID 1645847). Further: nearly all actives have a fitted effect of over 65% in size. Summed up: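 Luminescence read after 48 h infection at 37 C with VSV-G-pseudotyped MLV particles, following 1 h compound exposure of Expi293F cells stably expressing human ACE2; scaled between bald particle and VSV-G particle wells.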
Test [4] can be described thus: Primary qHTS to identify inhibitors of SARS-CoV-2 cell entry (AID 1645846). Further: nearly all actives have a fitted effect of over 45% in size. The note with it: SARS-CoV-2 pseudovirus cell entry assay, luminescence; activity change, negative = inhibition: at 57.1 µM (top of the series) unless noted. An outline of the steps: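 Entry measured by luciferase signal 48 h after adding SARS-CoV-2-S pseudotyped MLV particles to HEK293-ACE2 cells preincubated 1 h with compounds. Normalisation: bald particles and spike particles.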

A short description of test [5]: S16 Schwann cell PMP22 intronic element beta-lactamase assay (AID 624044). Further: nearly all actives have a fitted effect of over 15% in size. The settings on record: S16 rat Schwann cells, PMP22 element beta-lactamase FRET, 24 h; ratio activity, negative = inhibition: at 38.3 µM (top of the series) unless noted. An outline of the steps:
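Rat S16 Schwann cells with beta-Lac driven by a PMP22 intronic element, compound-treated 24 h at 37 °C. LiveBLAzer FRET B/G read: 460 nm normalized to potassium clavulanate vs DMSO; 535 nm FRET as viability; concentration-effect curves classified.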

Records with an inconclusive call do not appear. Active and inactive are the calls of the source. The call rests on the fitted dose curve.
Potency means the concentration at half of the fitted maximal effect.

Consider `C=CC(=O)Nc1cccc(Nc2nc(Nc3ccc(OCCOC)cc3)ncc2F)c1`, for which the Potency in test [1] is 6810 nM (active); in test [3], 4820 nM (active). For the same compound, the Potency result in test [2] was “inactive”. `O=c1c(-n2ccnn2)c[nH]n1-c1cc(N2CCOCC2)ncn1`: the results for the Potency in test [1], in test [4] and in test [3] were 4820 nM (active), 7080 nM (active) and 21500 nM (active), respectively. Regarding `O=C(/C=C\n1cnc(-c2cc(C(F)(F)F)cc(C(F)(F)F)c2)n1)NNc1cnccn1`, the Potency is 3040 nM (active) in test [1], 2820 nM (active) in test [4] and 1710 nM (active) in test [3]. Besides, the Potency entry in test [2] was “inactive”. Consider `CCN(CCCOc1ccc2c(Nc3cc(CC(=O)Nc4cccc(F)c4)[nH]n3)ncnc2c1)CCOP(=O)(O)O`, for which the Potency in test [1] was 34.1 nM (active); in test [3] it was 76.4 nM (active). Besides, the Potency result in test [2] is “inactive”. Moreover, the activity change, negative = inhibition in test [4] is -62.3%. On to `CC[C@@]1(O)C(=O)OCc2c1cc1n(c2=O)Cc2c-1nc1ccccc1c2CCNC(C)C`, for which the Potency in test [1] was 5.4 nM (active); in test [3], 6.1 nM (active). For the same compound, the activity change, negative = cytotoxicity in test [2] is -47.2% [at 5.25 µM] (inactive). The activity change, negative = inhibition in test [4] was -96.8% [at 5.25 µM]. Turning to `CNCCCOc1cc(F)c(-c2c(Cl)nc3ncnn3c2N[C@@H](C)C(F)(F)F)c(F)c1`, the Potency in test [1] is 1210 nM (active); in test [3], 121 nM (active). In test [4], the activity change, negative = inhibition is -85.4%. In the case of `CN(C)CCN1C(=O)c2cccc3cc(NC(N)=O)cc(c23)C1=O`, the Potency in test [1] was 9610 nM (active); in test [4] it was 7080 nM (active); in test [3], 12100 nM (active). As to `N#Cc1cccnc1N1CCN(C(=O)c2cccc(Cc3n[nH]c(=O)c4ccccc34)c2)CC1`, the Potency in test [1] is 68.1 nM (active); in test [3] it was 60.7 nM (active). Moreover, the activity change, negative = inhibition in test [4] was -93.1%. With `COc1cc2c3c(n(CCCn4ccnc4)c(=O)c2cc1OC)-c1cc2c(cc1C3=O)OCO2`, the Potency is 48.2 nM (active) in test [1] and 60.7 nM (active) in test [3]. Besides, the Potency entry in test [2] was “inactive”. Moreover, the activity change, negative = inhibition in test [4] is -94.4%. As to `CS[C@H]1SC[C@@H]2C(=O)N(C)[C@H](C(C)C)C(=O)OC[C@H](NC(=O)c3cnc4ccccc4n3)C(=O)N[C@H](C)C(=O)N(C)[C@H]1C(=O)N(C)[C@H](C(C)C)C(=O)OC[C@H](NC(=O)c1cnc3ccccc3n1)C(=O)N[C@H](C)C(=O)N2C`, the Potency in test [1] is 8.6 nM (active); in test [3], 7.6 nM (active). Also, the Potency result in test [2] is “inactive”. For the same compound, the activity change, negative = inhibition in test [4] is -94.2%. Regarding `COCCNCc1ccc(-c2cc3nccc(Oc4ccc(NC(=S)NC(=O)Cc5ccc(F)cc5)cc4F)c3s2)nc1`, the figures for the Potency in test [1] and in test [3] were 3830 nM (active) and 1360 nM (active), respectively. `CSC[C@H]1CN(Cc2c[nH]c3c(N)ncnc23)C[C@@H]1O`: the Potency entry in test [2] was “inactive”. Consider `COc1cc(N2CCC(N)CC2)ccc1Nc1ncc(Cl)c(-c2c[nH]c3ccccc23)n1`, for which the Potency in test [2] is 31600 nM (active).

As to `CNC(=O)[C@H](Cc1c[nH]c2ccccc12)NC(=O)[C@@H](CC(=O)NO)CC(C)C`, the Potency entry in test [2] was “inactive”.

In the case of `CN(C)CCCOc1ccc(-c2ccc3ncc4c(c3c2)n(C2CCOCC2)c(=O)n4C)cn1`, the Potency is 5910 nM (active) in test [1] and 2350 nM (active) in test [3]. As to `CC(/C=C/C(=O)NO)=C\[C@@H](C)C(=O)c1ccc(N(C)C)cc1`, the Potency in test [2] was 7940 nM (active). The same measure, in the same setting: the value for `Nc1n[n+]([O-])c2ccccc2[n+]1[O-]` was “inactive”. For `COc1cc(F)ccc1-c1ncnc(Nc2cccc(CS(C)(=N)=O)c2)n1` (stereo unspecified), the figures for the Potency in test [1] and in test [3] were 3830 nM (active) and 4290 nM (active), respectively. Take `CCCc1cc(C)[nH]c(=O)c1CNC(=O)c1cc(-c2ccc(N3CCN(C(C)C)CC3)nc2)cc2c1cnn2C(C)C`: in test [2], the Potency result was “inactive”. As for `CCc1cc(C(N)=O)ccc1-n1nc(C(C)C)c2c(-n3cnc(-c4cnn(C)c4)c3)ccnc21`, the Potency was 10800 nM (active) in test [1] and 3040 nM (active) in test [3]. On the same counts, the results for `CC[C@]1(O)CC2CN(CCc3c([nH]c4ccccc34)[C@@](C(=O)OC)(c3cc4c(cc3OC)N(C)[C@H]3[C@@](O)(C(=O)OC)[C@H](OC(C)=O)[C@]5(CC)C=CCN6CC[C@]43[C@@H]65)C2)C1` (stereo partly specified) are 4.3 nM (active) and 38.3 nM (active). Regarding `CNC(=O)c1cccc(-c2ccc3c(N4CCOC[C@@H]4C)nc(N4CCOC[C@@H]4C)nc3n2)c1`, the Potency was 2410 nM (active) in test [1] and 2710 nM (active) in test [3].

On to `O=c1[nH]nc2c3c(cccc13)NC(CN1Cc3ccccc3C1)=N2`, for which the Potency entry in test [2] was “inactive”. The same measure, in the same setting: the result for `Cc1ccc(NC(=O)Nc2cc(C(F)(F)F)ccc2F)cc1Nc1ccc2c(c1)NC(=O)/C2=C\c1ccc[nH]1` reads “inactive”; that for `O=C1Cc2cc(C(=O)NC3C[C@H]4CC[C@@H](C3)N4S(=O)(=O)CC3CCN(CCCC(F)(F)F)CC3)c(Cl)cc2N1` (stereo partly specified), “inactive”. Regarding `O=C1NC(=O)[C@@H](c2c[nH]c3ccccc23)[C@H]1c1cn2c3c(cccc13)CCC2`, the figures for the Potency in test [1] and in test [3] were 7640 nM (active) and 1520 nM (active), respectively.

For `O=C1NC(=O)C(c2cnc3ccccn23)=C1c1cn2c3c(cc(F)cc13)CN(C(=O)N1CCCCC1)CC2`, the Potency in test [1] is 2150 nM (active); in test [3] it was 152 nM (active). On the same counts, the results for `Cc1nnc(C[C@@H]2C=C(c3ccc(Cl)cc3)c3ccccc3-n3c(C)nnc32)o1` are “inactive” and 9610 nM (active). As for `CN1CCN(c2ccc(Nc3ncc4cc(C#N)c(=O)n(C5CCCC5)c4n3)cc2)CC1`, in test [2], the Potency result is “inactive”. In the case of `COc1ccc(N(C)c2nc(C)nc3ccccc23)cc1`, the Potency was 6810 nM (active) in test [1] and 4820 nM (active) in test [3]. Also, in test [4], the activity change, negative = inhibition is -80.5%. With `O=C(Nc1ccnc(NC(=O)C2CC2)c1)c1c(Cl)cccc1Cl`, the Potency in test [1] is 1920 nM (active); in test [3] it was 2710 nM (active). On to `CN1C(=O)c2sccc2N(C)c2nc(Nc3ccc(S(N)(=O)=O)cc3)ncc21`, for which, in test [2], the Potency entry is “inactive”.

Take `C[C@@]12C(=O)OC(=O)[C@]1(C)[C@H]1CC[C@@H]2O1`: the Potency in test [5] is 3370 nM (active); in test [1], 4820 nM (active); in test [4], 8910 nM (active); in test [3], 3040 nM (active).

Consider `CC(=O)c1ccc2c(c1)c1cc(C(C)=O)ccc1n2CCNC(C)C`, for which the Potency was 54.1 nM (active) in test [1] and 136 nM (active) in test [3]. The like results for `CN[C@H]1CN(c2ccc3c(=O)c(C(=O)O)cn(-c4nccs4)c3n2)C[C@@H]1OC` were, in that order, 555 nM (active) and 622 nM (active).

On to `COc1ccc(S(=O)(=O)N2CCc3cccc(-c4ccncc4)c32)cc1`, for which the Potency is 961 nM (active) in test [1] and 1520 nM (active) in test [3]. In the case of `C=CC(=O)N1CC[C@@H](Oc2nc(Nc3ccc(N4CCC(N5CCN(C)CC5)CC4)cc3)c(C(N)=O)nc2CC)C1`, the values for the Potency in test [1] and in test [3] were 2350 nM (active) and 5270 nM (active), respectively. On to `COc1cc2ncnc(Nc3ccc(O)c(Br)c3)c2cc1OC`, for which the Potency result in test [2] was “inactive”.

Consider `Cn1cc(C2=C(c3cn(C)c4cc([N+](=O)[O-])ccc34)C(=O)NC2=O)c2ccccc21`, for which the Potency in test [1] was 1710 nM (active); in test [3] it was 1080 nM (active). For `CO[C@@H]1[C@@H](O)[C@H](O)[C@@H](n2c3c(Cl)cccc3c3c4c(c5c6cccc(Cl)c6[nH]c5c32)C(=O)NC4=O)O[C@H]1CO`, the values for the Potency in test [1] and in test [3] were 961 nM (active) and 857 nM (active), respectively. As for `CO[C@H]1/C=C/O[C@@]2(C)Oc3c(C)c(O)c4c(O)c(c5c(nc6cc(C)ccn65)c4c3C2=O)NC(=O)/C(C)=C\C=C\[C@H](C)[C@H](O)[C@@H](C)[C@@H](O)[C@@H](C)[C@H](OC(C)=O)[C@@H]1C`, the Potency entry in test [2] was “inactive”.

In the case of `Nc1nc(-c2nn(Cc3ccccc3F)c3ncccc23)ncc1C1CC1`, the Potency in test [1] was 5410 nM (active); in test [3], 12100 nM (active). Consider `Nc1nccc(-c2c(-c3ccc(F)cc3)ncn2C2CCN(Cc3ccon3)CC2)n1`, for which the Potency result in test [2] is “inactive”.

Regarding `CC(C)(C)S(=O)(=O)c1ccc2nccc(Nc3n[nH]c4ccc(F)cc34)c2c1`, the Potency result in test [2] was “inactive”. The same measure, in the same setting: the result for `Cc1ncc(NC(=O)c2cccc(C(F)(F)F)c2)cc1-c1cnc(OC2CCOCC2)c(N2CCOCC2)c1` reads “inactive”. Still for that read-out and setting: the value for `CCn1c(=O)c(-c2ccc(-c3cncs3)cc2Cl)cc2cnc(Nc3ccc(N4CCN(C)CC4)cc3)nc21` was “inactive”; that for `C[C@@H]1Cc2c([nH]c3ccccc23)[C@@H](c2c(F)cc(/C=C/C(=O)O)cc2F)N1CC(C)(C)F` was “inactive”; that for `CCCCCCCCCCCCCCCCOCCCOP(=O)(O)COC(CO)Cn1ccc(N)nc1=O` (stereo unspecified) was “inactive”. Still for that read-out and setting: the result for `C=C1C(=O)OC2/C=C(/C)CC/C=C(/C)CCC12` (stereo unspecified) reads “inactive”.
